From PubChem BioAssay (NCI)
About 83,000 compounds went through this panel and 20% of them were active in at least one assay; those are over-represented in the sample as a whole.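 For each line, cells grew in 96-well plates with the test compound present at a single concentration for 48 hours.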 Unmarked numbers belong to inactive results. The source made the active and inactive calls. How the source made its calls: active means growth percent below 10; inactive means the rest.

Tests used:
Experiment in all cases: NCI-60 one-dose screen, 48 h (100 = growth as untreated, 0 = no growth, -100 = all killed)
Conditions in all cases: 10 µM unless noted
DU-145 prostate = test system: DU-145 prostate
K-562 leukemia = test system: K-562 leukemia
MALME-3M melanoma = test system: MALME-3M melanoma
MDA-MB-231 breast = test system: MDA-MB-231 breast
RXF 393 renal = test system: RXF 393 renal
SF-268 CNS = test system: SF-268 CNS
SF-295 CNS = test system: SF-295 CNS
SF-539 CNS = test system: SF-539 CNS
UACC-257 melanoma = test system: UACC-257 melanoma
M14 melanoma = test system: M14 melanoma
HCT-15 colon = test system: HCT-15 colon
HT29 colon = test system: HT29 colon
SNB-75 CNS = test system: SNB-75 CNS
U251 CNS = test system: U251 CNS
PC-3 prostate = test system: PC-3 prostate
SK-MEL-5 melanoma = test system: SK-MEL-5 melanoma
UACC-62 melanoma = test system: UACC-62 melanoma
LOX IMVI melanoma = test system: LOX IMVI melanoma
SK-MEL-28 melanoma = test system: SK-MEL-28 melanoma
SNB-19 CNS = test system: SNB-19 CNS

SMILES	growth (DU-145 prostate)	growth (K-562 leukemia)	growth (MALME-3M melanoma)	growth (MDA-MB-231 breast)	growth (RXF 393 renal)	growth (SF-268 CNS)	growth (SF-295 CNS)	growth (SF-539 CNS)	growth (UACC-257 melanoma)	growth (M14 melanoma)	growth (HCT-15 colon)	growth (HT29 colon)	growth (SNB-75 CNS)	growth (U251 CNS)	growth (PC-3 prostate)	growth (SK-MEL-5 melanoma)	growth (UACC-62 melanoma)	growth (LOX IMVI melanoma)	growth (SK-MEL-28 melanoma)	growth (SNB-19 CNS) [%]
CC1(C)C(=NO)C(C)(C)C1=NO	114%	98.8%	116%	123%	112%	103%	108%	117%	95.4%	99.5%	102%	105%	96.5%	113%	90.7%	103%	109%	108%	113%	
Cc1ccc(S(=O)(=O)Oc2ccc(Br)cc2Br)cc1	78.1%	18.5%	92%	85%	87.9%	76.5%	69.3%	81.6%	81.4%	78.8%	48.5%	34.5%	64.8%	48.5%	79.4%	77.9%	63.8%	52.3%	92.8%	
N#Cc1c(Cl)nc(SCC2CO2)nc1-c1ccccc1 (stereo not drawn)	123%	128%	85.1%	118%	101%	116%	117%	105%	39.9%	98.5%	110%	111%	95.6%	104%	110%	107%	107%	98.4%	114%	
CCN(CC)CCS(=O)(=O)CCNc1ccnc2cc(Cl)ccc12	-24% (active)	7.87% (active)	1.04% (active)	-2.95% (active)	-17.2% (active)	4.55% (active)	25.9%	-2.68% (active)	59%	-10.5% (active)	10.1%	-21.1% (active)	9.48% (active)	-4.39% (active)	33%	29.5%	29.7%	11.3%	49.5%	
CC1Cc2c(Cl)ncnc2N(C)c2ccc(O)cc21 (stereo not drawn)	108%	89.6%	53.4%	21.1%	32.1%	29.1%	49.7%	34.6%	33.9%	21.9%	67.3%	74.7%	85%	36%	31.4%	-78.9% (active)	33.8%	11.9%	27.8%	
CC1Cc2ccc(OCCN(C)C)cc2C1=O (stereo not drawn)	107%	100%	108%	112%	110%	103%	99.6%	99.5%	80%	99.4%	108%	98.5%	98%	89.5%	89.9%	91.6%	105%	96.4%	103%	
Nn1c(Nc2ccc(S(=O)(=O)Nc3ncccn3)cc2)nnc(/C=C/c2c(O)ccc3ccccc23)c1=O	99.7%	85.2%	94.2%	71.4%	106%	84.7%	100%	102%	94.4%	97.5%	91.3%	105%	92.2%	85.8%	75.4%	88.2%	84.3%	84.3%	112%	
CC(=O)n1cc(C=O)c2ccccc21	104%	87.3%	102%	113%	113%	102%	101%	104%	94.7%	102%	106%	97.7%	81.7%	86.3%	93.5%	97.2%	94.2%	93.8%	105%	
CC1=C/C(=C(\c2cc(C)c(O)c(C(=O)O)c2)c2c(Cl)cccc2Cl)C=C(C(=O)O)C1=O	118%	114%	88.3%	99.9%	120%	104%	100%	100%	106%	97.4%	105%	97.8%	90.3%	104%	89%	100%	94.9%	95.7%	116%	
COc1cc2c(c(OC)c1OC)-c1ccc(NNC(N)=S)c(=O)cc1[C@@H](NC(C)=O)CC2	-14.5% (active)	10.1%	88.4%	20%	-8.91% (active)	21.3%	10.6%	-18.4% (active)	57.2%	-2.7% (active)	38.8%	-17.8% (active)	59.5%	13.6%	13.8%	-41.2% (active)	32.2%	26.2%	62.8%	
C#CCNC(=O)CC[C@@H](C)[C@H]1CC[C@H]2[C@@H]3CC[C@@H]4CC(=O)CC[C@]4(C)[C@H]3CC[C@]12C	-38.1% [100 µM] (active)	4.55% [100 µM] (active)	-82.2% [100 µM] (active)	-78% [100 µM] (active)	-76.1% [100 µM] (active)	-20.4% [100 µM] (active)	-51.3% [100 µM] (active)	-82.6% [100 µM] (active)	-0.129% [100 µM] (active)	-22.4% [100 µM] (active)	1.91% [100 µM] (active)	-25% [100 µM] (active)	-58.3% [100 µM] (active)	-43.4% [100 µM] (active)	-14.6% [100 µM] (active)	-86.5% [100 µM] (active)	-74% [100 µM] (active)	-71.6% [100 µM] (active)	-84.4% [100 µM] (active)	
O=C(Oc1ccc(Cl)cc1[N+](=O)[O-])Oc1ccc(Cl)cc1[N+](=O)[O-]	116%	90.2%	135%	126%	124%	105%	119%	109%	107%	109%	106%	107%	108%	99%	88.5%	120%	113%	111%	106%	
CCN(CC)c1cc(N)c(Cc2c(N)cc(N(CC)CC)cc2Cl)c(Cl)c1	67.4%	19.2%	44.6%	48.5%	63.7%	36.6%	31.8%	44.2%	12.4%	52.5%	91.7%	27.6%	8.86% (active)	21.6%	38.4%	-27.8% (active)	47.5%	37.7%	53.2%	
CC(C)[N+](C)(C)CC(O)COc1cccc2ccccc12 (stereo not drawn)	106%	106%	103%	103%	115%	94%	104%	96%	90.4%	107%	97.1%	111%	109%	101%	92.2%	107%	101%	93.2%	113%	
COc1cc2c(c(OC)c1OC)-c1cc(I)c(O)cc1[C@@H](NC(C)=O)CC2	16.9%	25.6%	80.2%	7.04% (active)	37.7%	8.91% (active)	22.4%	-27.8% (active)	61.9%	14.4%	4.21% (active)	10.8%	28%	7.36% (active)	28.8%	-15.2% (active)	17.8%	24.4%	76.7%	
NC(=O)c1cccc(-c2ccc(S(=O)(=O)Nc3ccc4c(c3)N(C(=O)C3CC3)CCC4)cc2)c1	76.3%	25.6%	39.1%	46.2%	47.7%	48.8%	18%	26.3%	46.2%		91.9%	13.6%	11.9%	31.3%	40%	11.4%	26.7%	41.6%		48.3
